According to PubChem BioAssay (NCI):
About 83,000 compounds went through this panel and 20% of them were active in at least one assay; those are over-represented in the sample as a whole.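 How to read the values: 0–100, growth inhibition (40 = 60% inhibited); 0, no net growth; -100 to 0, cell death (-40 = 40% of starting cells died; -100 = all dead).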 The source made the active and inactive calls. How the source made its calls: active means growth percent below 10; inactive means the rest.

Legend:
Experiment in all cases: NCI-60 one-dose screen, 48 h (100 = growth as untreated, 0 = no growth, -100 = all killed)
[1] = system: NCI-H226 lung; conditions: 10 µM
[2] = system: HOP-62 NSCLC; conditions: 10 µM
[3] = system: NCI-H460 lung; conditions: 10 µM
[4] = system: A549/ATCC NSCLC; conditions: 10 µM
[5] = system: COLO 205 colon; conditions: 10 µM
[6] = system: DU-145 prostate; conditions: 10 µM
[7] = system: K-562 leukemia; conditions: 10 µM
[8] = system: SF-539 CNS; conditions: 10 µM
[9] = system: HCT-15 colon; conditions: 10 µM
[10] = system: HT29 colon; conditions: 10 µM
[11] = system: SNB-75 CNS; conditions: 10 µM
[12] = system: SNB-19 CNS; conditions: 10 µM
[13] = system: U251 CNS; conditions: 10 µM
[14] = system: PC-3 prostate; conditions: 10 µM
[15] = system: LOX IMVI melanoma; conditions: 10 µM
[16] = system: MOLT-4 leukemia; conditions: 10 µM
[17] = system: SR leukemia; conditions: 10 µM
[18] = system: RPMI-8226 leukemia; conditions: 10 µM
[19] = system: SK-OV-3 ovarian; conditions: 10 µM
[20] = system: MDA-MB-468 breast; conditions: 10 µM unless noted

## CC1[C@H]2[C@H](C[C@H]3[C@@H]4CC=C5c6sc(Nc7cccc(Cl)n7)nc6CC[C@]5(C)[C@H]4CC[C@@]32C)O[C@]12CC[C@@H](C)CO2 (stereo not given in full)
[1]
  growth: 81.5% (inactive)
[2]
  growth: 116% (inactive)
[3]
  growth: 85.7% (inactive)
[4]
  growth: 96.1% (inactive)
[5]
  growth: 70.2% (inactive)
[6]
  growth: 99.1% (inactive)
[7]
  growth: 54.5% (inactive)
[8]
  growth: 110% (inactive)
[9]
  growth: 73.9% (inactive)
[10]
  growth: 100% (inactive)
[11]
  growth: 127% (inactive)
[12]
  growth: 96.6% (inactive)
[13]
  growth: 92.2% (inactive)
[14]
  growth: 48% (inactive)
[15]
  growth: 79.6% (inactive)
[16]
  growth: 79.8% (inactive)
[17]
  growth: 65.3% (inactive)
[18]
  growth: 56.5% (inactive)
[19]
  growth: 108% (inactive)
[20]
  growth: 93.6% (inactive)

## Cn1cc(-c2cc(N)n3nc(-c4cn(C)c5ccccc45)cc3n2)c2cc(F)ccc21
[1]
  growth: -39.8% (active)
[2]
  growth: -64.6% (active)
[3]
  growth: -61.6% (active)
[4]
  growth: -23.5% (active)
[5]
  growth: -82.3% (active)
[6]
  growth: -2.27% (active)
[7]
  growth: 0.146% (active)
[8]
  growth: -81.6% (active)
[9]
  growth: -80.2% (active)
[10]
  growth: -72.2% (active)
[11]
  growth: -67% (active)
[12]
  growth: -6.35% (active)
[13]
  growth: -77% (active)
[14]
  growth: -28% (active)
[15]
  growth: -86.2% (active)
[16]
  growth: -14.4% (active)
[17]
  growth: 9.63% (active)
[18]
  growth: -13.3% (active)
[19]
  growth: -77.7% (active)
[20]
  growth: -36.3% (active)

## O=C(c1ccc(Cl)cc1)C(c1c[nH]c2ccccc12)c1c[nH]c2ccccc12
[1]
  growth: -50.8% (active)
[2]
  growth: 16% (inactive)
[3]
  growth: -53.5% (active)
[4]
  growth: 4.91% (active)
[5]
  growth: -87.9% (active)
[6]
  growth: -91.7% (active)
[7]
  growth: 0.546% (active)
[8]
  growth: -94.2% (active)
[9]
  growth: -63.9% (active)
[10]
  growth: -71.1% (active)
[11]
  growth: 31.9% (inactive)
[12]
  growth: 22.4% (inactive)
[13]
  growth: -89.1% (active)
[14]
  growth: -33.2% (active)
[15]
  growth: -85.1% (active)
[16]
  growth: -1.68% (active)
[17]
  growth: -12.2% (active)
[18]
  growth: -27.9% (active)
[19]
  growth: 57.2% (inactive)
[20]
  growth: -71.1% (active)

## O=C1NC2C=CC=CC2/C1=C1/SC(=S)N(C2CC(=O)N(c3ccc(Br)cc3)C2=O)C1=O (stereo not given)
[1]
  growth: 91.3% (inactive)
[2]
  growth: 99.2% (inactive)
[3]
  growth: 100% (inactive)
[4]
  growth: 99% (inactive)
[5]
  growth: 104% (inactive)
[6]
  growth: 97.5% (inactive)
[7]
  growth: 55.1% (inactive)
[8]
  growth: 93.6% (inactive)
[9]
  growth: 59.3% (inactive)
[10]
  growth: 98.1% (inactive)
[11]
  growth: 101% (inactive)
[12]
  growth: 93.9% (inactive)
[13]
  growth: 91.4% (inactive)
[14]
  growth: 76.6% (inactive)
[15]
  growth: 33.8% (inactive)
[16]
  growth: 70.5% (inactive)
[17]
  growth: 67.9% (inactive)
[18]
  growth: 50% (inactive)
[19]
  growth: 99.1% (inactive)
[20]
  growth: 84.2% (inactive)

## COc1ccc(Cc2nn(CC(=O)N/N=C/c3ccc(Br)cc3)c(=O)c3c(C)noc23)cc1
[1]
  growth: 55.3% (inactive)
[2]
  growth: 2.75% (active)
[3]
  growth: 9.38% (active)
[4]
  growth: 6.92% (active)
[5]
  growth: 52.2% (inactive)
[6]
  growth: 55.4% (inactive)
[7]
  growth: 51.8% (inactive)
[8]
  growth: 13% (inactive)
[9]
  growth: 63.8% (inactive)
[10]
  growth: 63.4% (inactive)
[11]
  growth: -30.1% (active)
[12]
  growth: 21.6% (inactive)
[13]
  growth: -27.7% (active)
[14]
  growth: 43.9% (inactive)
[15]
  growth: 25.9% (inactive)
[16]
  growth: 63.2% (inactive)
[17]
  growth: 38.5% (inactive)
[18]
  growth: 55.4% (inactive)
[19]
  growth: -30% (active)
[20]
  growth: 26.4% (inactive)

## COc1ccc(-n2c(SCC(=O)NNS(=O)(=O)c3ccccc3)nc3ccc(Cl)cc3c2=O)cc1
[1]
  growth: 91% (inactive)
[2]
  growth: 96.6% (inactive)
[3]
  growth: 115% (inactive)
[4]
  growth: 106% (inactive)
[5]
  growth: 120% (inactive)
[6]
  growth: 113% (inactive)
[7]
  growth: 99.5% (inactive)
[8]
  growth: 97.6% (inactive)
[9]
  growth: 92% (inactive)
[10]
  growth: 114% (inactive)
[11]
  growth: 98.7% (inactive)
[12]
  growth: 98.6% (inactive)
[13]
  growth: 101% (inactive)
[14]
  growth: 88.4% (inactive)
[15]
  growth: 87.2% (inactive)
[16]
  growth: 93.4% (inactive)
[17]
  growth: 78.9% (inactive)
[18]
  growth: 99% (inactive)
[19]
  growth: 66.1% (inactive)
[20]
  growth: 102% (inactive)

## COc1cc(Nc2nc(O)c(/C=C3\C=Nc4ccccc43)s2)cc(OC)c1OC
[1]
  growth: -46.5% (active)
[2]
  growth: -65.9% (active)
[3]
  growth: -77.6% (active)
[4]
  growth: -69.4% (active)
[5]
  growth: -5.44% (active)
[6]
  growth: -57.6% (active)
[7]
  growth: 3.33% (active)
[8]
  growth: -85.3% (active)
[9]
  growth: -0.515% (active)
[10]
  growth: -50.7% (active)
[11]
  growth: -63.8% (active)
[12]
  growth: -39.4% (active)
[13]
  growth: -79.8% (active)
[14]
  growth: -71.9% (active)
[15]
  growth: -61.5% (active)
[16]
  growth: 2.95% (active)
[17]
  growth: 2.6% (active)
[18]
  growth: -25.1% (active)
[19]
  growth: -59.3% (active)
[20]
  growth: -19.9% (active)
